Data as given in paper PMC7862700, “An all-to-all approach to the identification of sequence-specific readers for epigenetic DNA modifications on cytosine”.

Tests used:
Assay in all cases: DAPPL (digital affinity profiling via proximity ligation, sequencing); 10 mM Tris-HCl pH 7.5, 50 mM NaCl, 1 mM DTT, 4% glycerol, room temperature, 30 min; GST-TFs on glutathione beads, 16-mer random dsDNA library, 0.1% formaldehyde crosslink after washing; high values mean tight binding
FEV = molecular target: T1, FEV (Homo sapiens, UniProt Q99581 1-238); settings: protein: recombinant; tags: N-terminal GST; dsDNA, one strand shown
T1 sequence: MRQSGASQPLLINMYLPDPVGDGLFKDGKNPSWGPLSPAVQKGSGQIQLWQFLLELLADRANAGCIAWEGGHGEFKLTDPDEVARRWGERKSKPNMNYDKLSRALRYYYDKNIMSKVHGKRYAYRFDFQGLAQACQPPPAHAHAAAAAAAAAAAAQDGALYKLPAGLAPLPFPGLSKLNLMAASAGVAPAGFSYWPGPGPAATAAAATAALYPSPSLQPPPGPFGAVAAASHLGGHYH
Outline: (§1)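 Human transcription factors carrying a GST fusion were produced in yeast, bound to glutathione beads, tagged with DNA barcodes and pooled together with a tag-only sample. Each pool was held with 200 nmole of a random double-stranded 16-mer DNA library in Tris/NaCl/DTT/glycerol buffer for 30 min at room temperature, then washed, crosslinked in 0.1% formaldehyde, proximity-ligated with BsaI/T4 ligase (1 h, 37 °C), PCR-amplified and sequenced on an Illumina NextSeq500. Binding signal is the read frequency of each hexamer for a given factor divided by its frequency in the tag-only sample.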

ETV5 = ETV5 (Homo sapiens, UniProt P41161 1-510); settings: protein: recombinant; tags: N-terminal GST; dsDNA, one strand shown
Chain of ETV5 (P41161 whole entry): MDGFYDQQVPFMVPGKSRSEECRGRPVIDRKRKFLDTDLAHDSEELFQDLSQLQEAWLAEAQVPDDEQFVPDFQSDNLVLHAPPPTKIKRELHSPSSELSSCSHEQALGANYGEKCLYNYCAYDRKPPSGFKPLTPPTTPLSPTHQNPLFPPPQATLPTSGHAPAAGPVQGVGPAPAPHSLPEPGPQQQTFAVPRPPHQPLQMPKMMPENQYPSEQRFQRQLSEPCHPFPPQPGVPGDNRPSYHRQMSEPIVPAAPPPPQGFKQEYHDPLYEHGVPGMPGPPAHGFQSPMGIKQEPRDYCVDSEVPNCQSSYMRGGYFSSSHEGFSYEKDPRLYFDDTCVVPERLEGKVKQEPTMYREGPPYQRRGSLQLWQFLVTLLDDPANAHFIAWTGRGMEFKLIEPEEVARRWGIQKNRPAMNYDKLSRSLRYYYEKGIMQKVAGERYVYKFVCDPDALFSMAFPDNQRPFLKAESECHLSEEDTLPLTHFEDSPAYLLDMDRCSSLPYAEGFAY
Outline: as §1

HSF1 = HSF1 (Homo sapiens, UniProt Q00613 1-529); settings: protein: recombinant; tags: N-terminal GST; chain copies: 3; dsDNA, one strand shown
Chain of HSF1 (Q00613 whole entry): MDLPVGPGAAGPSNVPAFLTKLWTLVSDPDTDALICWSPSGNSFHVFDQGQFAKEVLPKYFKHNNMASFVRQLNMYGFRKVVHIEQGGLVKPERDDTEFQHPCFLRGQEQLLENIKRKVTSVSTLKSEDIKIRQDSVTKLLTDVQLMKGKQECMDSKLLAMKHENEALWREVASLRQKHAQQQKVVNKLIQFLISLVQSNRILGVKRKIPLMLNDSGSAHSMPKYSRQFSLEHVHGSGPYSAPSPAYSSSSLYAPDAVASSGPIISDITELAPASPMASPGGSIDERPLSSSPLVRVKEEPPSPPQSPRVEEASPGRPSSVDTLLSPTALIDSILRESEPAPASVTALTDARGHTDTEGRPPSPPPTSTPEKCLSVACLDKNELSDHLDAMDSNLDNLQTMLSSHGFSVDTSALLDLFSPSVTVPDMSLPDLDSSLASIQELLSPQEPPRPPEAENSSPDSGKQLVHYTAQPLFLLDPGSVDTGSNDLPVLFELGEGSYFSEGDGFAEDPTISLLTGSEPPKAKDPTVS
Outline: as §1

SPIC = molecular target: T2, SPIC (Homo sapiens, UniProt Q8N5J4 1-248); settings: protein: recombinant; tags: N-terminal GST; dsDNA, one strand shown
T2 sequence: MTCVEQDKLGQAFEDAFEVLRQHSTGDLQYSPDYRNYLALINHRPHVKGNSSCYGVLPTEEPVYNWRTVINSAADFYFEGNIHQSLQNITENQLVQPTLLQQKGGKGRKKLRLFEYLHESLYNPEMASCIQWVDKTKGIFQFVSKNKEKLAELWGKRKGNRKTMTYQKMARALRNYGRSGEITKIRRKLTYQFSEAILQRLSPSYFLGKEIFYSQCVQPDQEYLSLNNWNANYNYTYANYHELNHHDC
Outline: as §1

ELF4 = ELF4 (Homo sapiens, UniProt Q99607 1-663); settings: protein: recombinant; tags: N-terminal GST; dsDNA, one strand shown
Chain of ELF4 (Q99607 whole entry): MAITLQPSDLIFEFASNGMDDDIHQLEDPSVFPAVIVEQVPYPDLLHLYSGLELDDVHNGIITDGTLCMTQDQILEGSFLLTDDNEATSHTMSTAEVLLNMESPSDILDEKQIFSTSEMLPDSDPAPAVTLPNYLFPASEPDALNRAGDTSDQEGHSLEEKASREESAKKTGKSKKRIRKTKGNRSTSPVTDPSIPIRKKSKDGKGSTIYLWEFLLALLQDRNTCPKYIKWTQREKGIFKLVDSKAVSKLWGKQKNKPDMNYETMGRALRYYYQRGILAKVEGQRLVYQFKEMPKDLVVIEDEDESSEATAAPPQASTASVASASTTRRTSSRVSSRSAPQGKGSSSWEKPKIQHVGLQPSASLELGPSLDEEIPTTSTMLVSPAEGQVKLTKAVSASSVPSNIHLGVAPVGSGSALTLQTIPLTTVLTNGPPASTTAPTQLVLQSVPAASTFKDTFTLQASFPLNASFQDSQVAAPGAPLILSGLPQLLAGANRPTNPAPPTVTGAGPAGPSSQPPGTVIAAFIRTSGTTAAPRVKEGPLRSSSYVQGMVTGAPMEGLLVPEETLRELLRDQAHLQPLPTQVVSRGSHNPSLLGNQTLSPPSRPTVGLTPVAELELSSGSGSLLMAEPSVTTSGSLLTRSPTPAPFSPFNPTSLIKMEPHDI
Outline: as §1

ELK4 = molecular target: T3, ELK4 (Homo sapiens, UniProt P28324-2 1-405); settings: protein: recombinant; tags: N-terminal GST; dsDNA, one strand shown
T3 sequence: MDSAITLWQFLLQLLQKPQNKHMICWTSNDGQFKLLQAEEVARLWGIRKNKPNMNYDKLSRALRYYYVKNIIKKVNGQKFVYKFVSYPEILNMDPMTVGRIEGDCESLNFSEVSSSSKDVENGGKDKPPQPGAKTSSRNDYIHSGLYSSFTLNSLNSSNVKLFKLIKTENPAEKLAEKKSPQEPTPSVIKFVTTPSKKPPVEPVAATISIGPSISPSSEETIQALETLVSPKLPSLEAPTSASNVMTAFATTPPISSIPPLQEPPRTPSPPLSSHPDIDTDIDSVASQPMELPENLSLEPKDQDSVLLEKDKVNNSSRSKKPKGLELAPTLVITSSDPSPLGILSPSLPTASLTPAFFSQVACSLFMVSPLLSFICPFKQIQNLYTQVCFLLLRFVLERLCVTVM
Outline: as §1

ETV2 = molecular target: T4, ETV2 (Homo sapiens, UniProt O00321 1-342); settings: protein: recombinant; tags: N-terminal GST; dsDNA, one strand shown
T4 sequence: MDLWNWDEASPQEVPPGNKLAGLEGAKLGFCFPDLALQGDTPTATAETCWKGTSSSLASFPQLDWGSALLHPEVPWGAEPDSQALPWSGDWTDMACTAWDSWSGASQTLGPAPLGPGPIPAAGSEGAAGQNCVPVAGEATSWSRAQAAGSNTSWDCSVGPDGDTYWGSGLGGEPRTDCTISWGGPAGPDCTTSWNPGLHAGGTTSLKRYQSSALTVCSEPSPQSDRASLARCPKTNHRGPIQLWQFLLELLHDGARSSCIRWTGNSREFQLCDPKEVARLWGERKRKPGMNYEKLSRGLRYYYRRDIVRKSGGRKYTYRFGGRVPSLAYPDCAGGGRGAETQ
Outline: as §1

ELF3 = molecular target: T5, ELF3 (Homo sapiens, UniProt P78545 1-371); settings: protein: recombinant; tags: N-terminal GST; dsDNA, one strand shown
T5 sequence: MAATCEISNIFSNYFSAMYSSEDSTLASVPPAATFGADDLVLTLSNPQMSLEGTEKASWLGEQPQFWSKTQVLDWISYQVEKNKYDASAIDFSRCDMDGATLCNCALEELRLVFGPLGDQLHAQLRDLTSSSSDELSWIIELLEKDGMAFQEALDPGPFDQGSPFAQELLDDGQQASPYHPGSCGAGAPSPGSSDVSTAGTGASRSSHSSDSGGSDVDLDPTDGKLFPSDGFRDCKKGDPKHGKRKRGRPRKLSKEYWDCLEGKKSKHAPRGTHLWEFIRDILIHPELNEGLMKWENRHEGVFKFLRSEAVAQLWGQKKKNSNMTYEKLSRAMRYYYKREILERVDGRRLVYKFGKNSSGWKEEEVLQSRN
Outline: as §1

CRX = CRX (Homo sapiens, UniProt O43186 1-299); settings: protein: recombinant; tags: N-terminal GST; dsDNA, one strand shown
Chain of CRX (O43186 whole entry): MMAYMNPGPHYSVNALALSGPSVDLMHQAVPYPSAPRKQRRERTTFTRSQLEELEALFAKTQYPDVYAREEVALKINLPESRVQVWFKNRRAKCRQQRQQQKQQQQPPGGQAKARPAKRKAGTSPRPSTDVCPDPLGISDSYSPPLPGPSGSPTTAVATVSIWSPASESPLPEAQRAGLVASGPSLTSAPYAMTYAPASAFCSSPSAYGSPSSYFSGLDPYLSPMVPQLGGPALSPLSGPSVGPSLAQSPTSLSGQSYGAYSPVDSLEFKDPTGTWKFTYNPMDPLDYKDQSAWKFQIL
Outline: as §1

ETV1 = ETV1 (Homo sapiens, UniProt P50549 1-477); settings: protein: recombinant; tags: N-terminal GST; dsDNA, one strand shown
Chain of ETV1 (P50549 whole entry): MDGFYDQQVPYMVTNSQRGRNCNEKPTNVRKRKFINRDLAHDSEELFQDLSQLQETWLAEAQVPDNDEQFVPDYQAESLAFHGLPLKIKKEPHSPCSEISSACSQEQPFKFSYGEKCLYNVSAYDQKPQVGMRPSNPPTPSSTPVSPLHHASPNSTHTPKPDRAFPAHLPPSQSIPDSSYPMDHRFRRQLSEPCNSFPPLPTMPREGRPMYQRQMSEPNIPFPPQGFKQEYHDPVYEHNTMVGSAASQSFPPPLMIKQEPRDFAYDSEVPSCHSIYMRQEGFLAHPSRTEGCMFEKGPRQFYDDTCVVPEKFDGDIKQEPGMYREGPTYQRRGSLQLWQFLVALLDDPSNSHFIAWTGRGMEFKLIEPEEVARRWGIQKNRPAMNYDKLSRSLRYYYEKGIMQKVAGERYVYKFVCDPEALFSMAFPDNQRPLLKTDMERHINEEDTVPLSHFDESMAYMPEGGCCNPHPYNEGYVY
Outline: as §1

ERF = molecular target: T6, ERF (Homo sapiens, UniProt P50548 1-548); settings: protein: recombinant; tags: N-terminal GST; dsDNA, one strand shown
T6 sequence: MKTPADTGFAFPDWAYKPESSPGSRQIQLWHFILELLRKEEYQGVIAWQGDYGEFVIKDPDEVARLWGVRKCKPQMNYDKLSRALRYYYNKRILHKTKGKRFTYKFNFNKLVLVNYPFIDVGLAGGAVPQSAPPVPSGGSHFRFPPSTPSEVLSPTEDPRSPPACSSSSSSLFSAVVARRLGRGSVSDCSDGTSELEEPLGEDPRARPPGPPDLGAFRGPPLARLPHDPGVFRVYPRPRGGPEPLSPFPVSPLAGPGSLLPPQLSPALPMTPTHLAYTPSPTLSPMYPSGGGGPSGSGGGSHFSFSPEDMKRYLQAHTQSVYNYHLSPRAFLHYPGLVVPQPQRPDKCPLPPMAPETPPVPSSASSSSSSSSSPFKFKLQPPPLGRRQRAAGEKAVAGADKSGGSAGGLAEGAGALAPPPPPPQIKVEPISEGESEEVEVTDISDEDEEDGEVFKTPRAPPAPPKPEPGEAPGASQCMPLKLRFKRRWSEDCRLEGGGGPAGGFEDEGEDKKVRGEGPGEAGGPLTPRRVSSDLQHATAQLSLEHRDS
Outline: as §1

ETV3L = molecular target: T7, ETV3L (Homo sapiens, UniProt Q6ZN32 1-361); settings: protein: recombinant; tags: N-terminal GST; dsDNA, one strand shown
T7 sequence: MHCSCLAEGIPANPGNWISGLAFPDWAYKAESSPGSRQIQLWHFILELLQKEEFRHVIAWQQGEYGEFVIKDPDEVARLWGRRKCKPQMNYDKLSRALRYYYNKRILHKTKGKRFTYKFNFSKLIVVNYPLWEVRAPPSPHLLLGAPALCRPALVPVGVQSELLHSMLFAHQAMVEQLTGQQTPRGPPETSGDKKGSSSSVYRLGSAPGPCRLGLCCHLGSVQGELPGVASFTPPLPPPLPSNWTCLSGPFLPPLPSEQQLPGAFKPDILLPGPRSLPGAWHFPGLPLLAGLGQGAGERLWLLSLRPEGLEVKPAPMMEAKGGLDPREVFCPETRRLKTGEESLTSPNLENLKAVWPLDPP
Outline: as §1

ETS2 = molecular target: T8, ETS2 (Homo sapiens, UniProt P15036 1-469); settings: protein: recombinant; tags: N-terminal GST; dsDNA, one strand shown
T8 sequence: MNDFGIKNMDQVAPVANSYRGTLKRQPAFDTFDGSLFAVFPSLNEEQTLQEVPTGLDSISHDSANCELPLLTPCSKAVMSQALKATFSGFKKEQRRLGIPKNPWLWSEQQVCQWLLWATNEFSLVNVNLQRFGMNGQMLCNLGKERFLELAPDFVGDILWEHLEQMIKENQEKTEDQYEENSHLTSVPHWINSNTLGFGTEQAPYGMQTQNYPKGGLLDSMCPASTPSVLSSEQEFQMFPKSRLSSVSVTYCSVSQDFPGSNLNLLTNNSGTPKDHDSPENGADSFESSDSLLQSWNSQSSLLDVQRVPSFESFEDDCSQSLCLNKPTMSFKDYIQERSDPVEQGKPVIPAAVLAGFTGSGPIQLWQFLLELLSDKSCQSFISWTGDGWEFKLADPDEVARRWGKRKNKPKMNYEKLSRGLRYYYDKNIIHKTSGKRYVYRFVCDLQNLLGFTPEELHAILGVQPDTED
Outline: as §1

SPDEF = molecular target: T9, SPDEF (Homo sapiens, UniProt O95238 1-335); settings: protein: recombinant; tags: N-terminal GST; dsDNA, one strand shown
T9 sequence: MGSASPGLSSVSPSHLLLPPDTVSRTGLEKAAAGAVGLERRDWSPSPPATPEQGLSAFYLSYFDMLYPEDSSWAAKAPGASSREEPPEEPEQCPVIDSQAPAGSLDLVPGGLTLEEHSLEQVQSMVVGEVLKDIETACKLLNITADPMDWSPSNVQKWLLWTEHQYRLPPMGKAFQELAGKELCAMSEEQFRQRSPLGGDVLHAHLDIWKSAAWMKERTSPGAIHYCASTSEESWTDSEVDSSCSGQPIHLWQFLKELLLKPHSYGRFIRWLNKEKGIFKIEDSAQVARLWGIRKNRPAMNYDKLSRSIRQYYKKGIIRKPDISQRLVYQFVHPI
Outline: as §1

ETV7 = molecular target: T10, ETV7 (Homo sapiens, UniProt Q9Y603 1-341); settings: protein: recombinant; tags: N-terminal GST; dsDNA, one strand shown
T10 sequence: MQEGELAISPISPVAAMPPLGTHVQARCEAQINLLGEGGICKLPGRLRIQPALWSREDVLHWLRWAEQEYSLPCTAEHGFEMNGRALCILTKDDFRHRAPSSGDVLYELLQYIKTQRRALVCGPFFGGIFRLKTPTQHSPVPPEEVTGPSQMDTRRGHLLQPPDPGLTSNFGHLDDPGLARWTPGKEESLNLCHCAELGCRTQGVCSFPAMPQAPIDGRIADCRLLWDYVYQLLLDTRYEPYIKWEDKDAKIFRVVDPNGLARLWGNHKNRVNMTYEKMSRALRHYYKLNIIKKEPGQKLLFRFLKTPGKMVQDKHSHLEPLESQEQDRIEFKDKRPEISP
Outline: as §1

ELF5 = molecular target: T11, ELF5 (Homo sapiens, UniProt Q9UKW6-2 1-255); settings: protein: recombinant; tags: N-terminal GST; dsDNA, one strand shown
T11 sequence: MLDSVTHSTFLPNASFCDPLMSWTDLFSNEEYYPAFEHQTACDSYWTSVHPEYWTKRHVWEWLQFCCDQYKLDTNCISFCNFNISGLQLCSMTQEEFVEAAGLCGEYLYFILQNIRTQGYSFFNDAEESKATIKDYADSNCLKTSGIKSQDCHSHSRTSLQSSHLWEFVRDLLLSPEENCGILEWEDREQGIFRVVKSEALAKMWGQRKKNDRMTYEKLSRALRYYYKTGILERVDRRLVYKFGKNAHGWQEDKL
Outline: as §1

ETV3 = molecular target: T12, ETV3 (Homo sapiens, UniProt P41162-2 1-143); settings: protein: recombinant; tags: N-terminal GST; dsDNA, one strand shown
T12 sequence: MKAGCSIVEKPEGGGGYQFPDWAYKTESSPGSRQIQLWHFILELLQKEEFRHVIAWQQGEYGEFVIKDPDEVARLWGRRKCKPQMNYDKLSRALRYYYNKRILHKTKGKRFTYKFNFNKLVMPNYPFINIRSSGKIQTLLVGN
Outline: as §1

ETV6 = ETV6 (Homo sapiens, UniProt P41212 1-452); settings: protein: recombinant; tags: N-terminal GST; dsDNA, one strand shown
Chain of ETV6 (P41212 whole entry): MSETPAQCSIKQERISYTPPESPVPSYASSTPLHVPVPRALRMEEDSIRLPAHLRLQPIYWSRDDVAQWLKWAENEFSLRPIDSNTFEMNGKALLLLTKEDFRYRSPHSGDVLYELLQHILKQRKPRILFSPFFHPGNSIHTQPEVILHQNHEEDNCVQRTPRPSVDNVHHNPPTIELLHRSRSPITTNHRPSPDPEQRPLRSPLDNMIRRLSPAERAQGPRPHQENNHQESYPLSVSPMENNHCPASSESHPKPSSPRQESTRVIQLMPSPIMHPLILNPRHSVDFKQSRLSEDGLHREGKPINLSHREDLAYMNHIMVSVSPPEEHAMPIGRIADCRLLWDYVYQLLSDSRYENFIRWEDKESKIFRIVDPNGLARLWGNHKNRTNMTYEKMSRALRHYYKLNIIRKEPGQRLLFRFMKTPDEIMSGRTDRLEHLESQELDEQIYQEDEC
Outline: as §1

TTGTGG
binding signal (FEV): 1.27 fold enrichment (6-mer frequency, TF over GST control) | binding signal (ETV5): 1.41 fold enrichment (6-mer frequency, TF over GST control) | binding signal (HSF1): 1.37 fold enrichment (6-mer frequency, TF over GST control) | binding signal (SPIC): 1.44 fold enrichment (6-mer frequency, TF over GST control) | binding signal (ELF4): 1.51 fold enrichment (6-mer frequency, TF over GST control) | binding signal (ELK4): 1.35 fold enrichment (6-mer frequency, TF over GST control) | binding signal (ETV2): 1.29 fold enrichment (6-mer frequency, TF over GST control) | binding signal (ELF3): 1.34 fold enrichment (6-mer frequency, TF over GST control) | binding signal (CRX): 1.46 fold enrichment (6-mer frequency, TF over GST control) | binding signal (ETV1): 1.27 fold enrichment (6-mer frequency, TF over GST control) | binding signal (ERF): 1.33 fold enrichment (6-mer frequency, TF over GST control) | binding signal (ETV3L): 1.6 fold enrichment (6-mer frequency, TF over GST control) | binding signal (ETS2): 1.36 fold enrichment (6-mer frequency, TF over GST control) | binding signal (SPDEF): 1.31 fold enrichment (6-mer frequency, TF over GST control) | binding signal (ETV7): 1.34 fold enrichment (6-mer frequency, TF over GST control) | binding signal (ELF5): 1.32 fold enrichment (6-mer frequency, TF over GST control) | binding signal (ETV3): 1.37 fold enrichment (6-mer frequency, TF over GST control) | binding signal (ETV6): 1.29 fold enrichment (6-mer frequency, TF over GST control)
